Drawing on PubChem BioAssay (EPA / NIEHS), this text covers outcome and AC50 for 12 molecules.

Inconclusive results are not listed. Activity calls are given as the source filed them. The calls were made as follows: active = hit-call score of the fitted dose curve at least 0.9, where 1 is the maximum; inconclusive = response in the unintended direction; inactive = score below 0.9.

The target of assay [1] is human Protein Phosphatase, Mg2+/Mn2+ Dependent 1A (PPM1A), PPM1A (gene 5494) (UniProt P35813). In words: NVS_ENZ_hPPM1A: NovaScreen (NVS) Enzymatic Assay for human Protein Phosphatase, Mg2+/Mn2+ Dependent 1A (PPM1A) (AID 2283198). In outline: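 Primary screen in duplicate at 25 uM, with actives then titrated to a maximum of 50 uM. Recombinant PPM1A dephosphorylation of fluorescent substrate measured at 1 h, with substrate and product separated by mobility shift; inhibition fitted against DMSO.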

Assay [2] deals with human Protein Tyrosine Phosphatase Non-receptor Type 1 (PTPN1), PTPN1 (gene 5770) (UniProt P18031). Description: NVS_ENZ_hPTPN1: NovaScreen (NVS) Enzymatic Assay for human Protein Tyrosine Phosphatase Non-receptor Type 1 (PTPN1) (AID 2283201). In short, it runs like this: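 Chemicals were first tested in duplicate at 25 uM, and those passing threshold went on to singleton concentration series topping at 50 uM. Recombinant enzyme, specific substrate, product separated by mobility shift, fluorescence read at 1.33 h; activity loss relative to DMSO.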
Sequence of human Protein Tyrosine Phosphatase Non-receptor Type 1 (PTPN1), PTPN1 (gene 5770) (P18031 whole entry, looked up): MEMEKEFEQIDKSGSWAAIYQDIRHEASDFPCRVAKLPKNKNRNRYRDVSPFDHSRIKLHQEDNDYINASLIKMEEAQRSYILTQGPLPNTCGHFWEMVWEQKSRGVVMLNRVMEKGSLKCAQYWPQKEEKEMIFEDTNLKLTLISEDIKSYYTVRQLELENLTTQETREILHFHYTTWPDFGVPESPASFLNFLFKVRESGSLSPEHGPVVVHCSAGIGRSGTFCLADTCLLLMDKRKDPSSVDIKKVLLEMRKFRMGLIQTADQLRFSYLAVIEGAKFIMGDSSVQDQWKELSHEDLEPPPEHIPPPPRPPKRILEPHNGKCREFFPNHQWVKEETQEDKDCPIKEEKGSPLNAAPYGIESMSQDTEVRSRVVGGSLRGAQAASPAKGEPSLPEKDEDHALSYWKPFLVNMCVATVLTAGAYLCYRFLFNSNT

For assay [3], the target named is Tyrosine-protein phosphatase non-receptor type 12 (Homo sapiens) (UniProt Q05209). In words: NVS_ENZ_hPTPN12: NovaScreen (NVS) Enzymatic Assay for human Protein Tyrosine Phosphatase Non-receptor Type 12 (PTPN12) (AID 2283204). In short, it runs like this: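 Single-concentration duplicates (25 uM) preceded singleton concentration-response up to 50 uM for chemicals passing threshold. Cell-free recombinant PTPN12 activity was read 1.33 h after dosing via fluorescence after mobility-shift separation; loss of signal versus DMSO.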
Sequence of Tyrosine-protein phosphatase non-receptor type 12 (Homo sapiens) (Q05209 whole entry, looked up): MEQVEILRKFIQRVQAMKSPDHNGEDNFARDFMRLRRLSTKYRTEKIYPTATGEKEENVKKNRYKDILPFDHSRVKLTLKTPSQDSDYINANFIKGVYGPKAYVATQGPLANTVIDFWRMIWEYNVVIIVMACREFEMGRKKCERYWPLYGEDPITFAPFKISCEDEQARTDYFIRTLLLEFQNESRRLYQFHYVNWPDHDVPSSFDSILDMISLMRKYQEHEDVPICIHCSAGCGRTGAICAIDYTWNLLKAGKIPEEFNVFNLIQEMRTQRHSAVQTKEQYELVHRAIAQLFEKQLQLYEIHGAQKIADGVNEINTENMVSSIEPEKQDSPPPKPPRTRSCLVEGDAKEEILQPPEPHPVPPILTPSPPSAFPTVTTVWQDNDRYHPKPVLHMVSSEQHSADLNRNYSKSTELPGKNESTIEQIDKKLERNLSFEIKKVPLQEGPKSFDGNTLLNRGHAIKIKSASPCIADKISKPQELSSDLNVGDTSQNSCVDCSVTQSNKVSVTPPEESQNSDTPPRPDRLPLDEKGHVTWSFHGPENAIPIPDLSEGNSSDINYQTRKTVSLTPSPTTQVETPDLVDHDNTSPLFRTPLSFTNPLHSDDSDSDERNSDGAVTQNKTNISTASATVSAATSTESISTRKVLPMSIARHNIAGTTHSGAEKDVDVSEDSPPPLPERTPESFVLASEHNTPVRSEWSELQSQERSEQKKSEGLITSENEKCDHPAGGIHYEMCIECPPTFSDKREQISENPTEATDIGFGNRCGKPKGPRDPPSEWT

Assay [4] deals with Tyrosine-protein phosphatase non-receptor type 13 (Homo sapiens) (UniProt Q12923). In words: NVS_ENZ_hPTPN13: NovaScreen (NVS) Enzymatic Assay for human Protein Tyrosine Phosphatase Non-receptor Type 13 (PTPN13) (AID 2283205). In outline:
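Screened first at a single 25 uM in duplicate; compounds passing the threshold (e.g. 30% inhibition) were rerun in concentration series, top 50 uM. Recombinant enzyme, fluorescent substrate, mobility-shift separation, 0.5 h read. Data fitted as inhibition relative to DMSO.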

Assay [5] has as its target human Protein Tyrosine Phosphatase Receptor Type M (PTPRM), PTPRM (gene 5797) (UniProt P28827). Description: NVS_ENZ_hPTPRM: NovaScreen (NVS) Enzymatic Assay for human Protein Tyrosine Phosphatase Receptor Type M (PTPRM) (AID 2283215). In outline:
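Read-out is fluorescence after electrophoretic separation of substrate and product, taken 1.33 h post-dosing with recombinant enzyme. Compounds screened at 25 uM in duplicate, then concentration series for actives; activity as signal loss relative to DMSO.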

Assay [6] has as its target human Sirtuin 2 (SIRT2), SIRT2 (gene 22933) (UniProt Q8IXJ6). Description: NVS_ENZ_hSIRT2: NovaScreen (NVS) Enzymatic Assay for human Sirtuin 2 (SIRT2) (AID 2283217). In short, it runs like this:
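Single-point duplicate screen at 25 uM, then concentration-response (max 50 uM) for chemicals passing threshold. Enzyme activity of recombinant human SIRT2 measured after 1 hr by fluorescence with mobility-shift separation of product; DMSO baseline.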

Assay [7] concerns the target human Sirtuin 1 (SIRT1), SIRT1 (gene 23411) (UniProt Q96EB6). Description: NVS_ENZ_hSIRT1: NovaScreen (NVS) Enzymatic Assay for human Sirtuin 1 (SIRT1) (AID 2283219). In outline: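 Cell-free recombinant SIRT1 with a fluorescent substrate; substrate and product separated by electrophoretic mobility shift and read by fluorescence intensity, 1 h after dosing. Primary screen at 25 uM in duplicate; hits re-run in concentration-response up to 50 uM, relative to DMSO.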

Assay [8] addresses human Tyrosine Protein Kinase Receptor Tie-2 (Tie2), TEK (gene 7010) (UniProt Q02763). In words: NVS_ENZ_hTie2: NovaScreen (NVS) Enzymatic Assay for human Tyrosine Protein Kinase Receptor Tie-2 (Tie2) (AID 2283225). In outline:
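Substrate and product were separated by mobility shift and detected by fluorescence after a 1-hour reaction with recombinant Tie2. Chemicals passing a 25 uM single-point screen were titrated to a maximum of 50 uM. Results were normalized to DMSO baseline.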

Assay [9] concerns the target Serine/threonine-protein phosphatase PP1-alpha catalytic subunit (Homo sapiens) (UniProt P62136). Description: NVS_ENZ_hPPP1CA: NovaScreen (NVS) Enzymatic Assay for human Protein Phosphatase 1 Aatalytic subunit Alpha (PPP1CA) (AID 2283200). In outline: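 Chemicals were first screened in duplicate at 25 uM, and those passing threshold (e.g. 30% inhibition) were run as concentration series to 50 uM. Cell-free recombinant protein, 1.33 h read, fluorescent substrate/product mobility-shift detection, normalised to DMSO.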

For assay [10], the target named is Tyrosine-protein phosphatase non-receptor type 14 (Homo sapiens) (UniProt Q15678). In words: NVS_ENZ_hPTPN14: NovaScreen (NVS) Enzymatic Assay for human Protein Tyrosine Phosphatase Non-receptor Type 14 (PTPN14) (AID 2283206). In outline:
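Fluorescent substrate turnover by recombinant human PTPN14 was measured 0.5 h after compound addition, with substrate and product separated by mobility shift. Single-point screening at 25 uM, then concentration-response up to 50 uM for chemicals meeting threshold (e.g., 30% inhibition).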

The target of assay [11] is human SRC Proto-Oncogene, Non-receptor Tyrosine Kinase (SRC), SRC (gene 6714) (UniProt P12931). In words: NVS_ENZ_hSRC: NovaScreen (NVS) Enzymatic Assay for human SRC Proto-Oncogene, Non-receptor Tyrosine Kinase (SRC) (AID 2283223). In short, it runs like this: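 Compounds passing 30% inhibition at 25 uM (duplicate) were titrated to a top concentration of 50 uM. Enzyme activity read by fluorescence with mobility-shift substrate/product separation after 1 h; DMSO baseline.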

The target in assay [12] is human Protein Tyrosine Phosphatase Receptor Type B (PTPRB), PTPRB (gene 5787) (UniProt P23467). Description: NVS_ENZ_hPTPRB: NovaScreen (NVS) Enzymatic Assay for human Protein Tyrosine Phosphatase Receptor Type B (PTPRB) (AID 2283211). In outline: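 Recombinant human PTPRB with a fluorescent substrate, product separated by electrophoretic mobility shift; read 1 h after dosing. Primary screen in duplicate at 25 uM; actives then retested in concentration series; loss of signal versus DMSO.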

For assay [13], the target named is human Protein Tyrosine Phosphatase Receptor Type C (PTPRC), PTPRC (gene 5788) (UniProt P08575). Description: NVS_ENZ_hPTPRC: NovaScreen (NVS) Enzymatic Assay for human Protein Tyrosine Phosphatase Receptor Type C (PTPRC) (AID 2283212). In outline: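 Absorbance-based phosphatase activity of human PTPRC protein extracted from yeast was measured 1 h post-dosing. Compounds first tested at 25 uM in duplicate, then those passing threshold in singleton concentration series to 50 uM.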
Sequence of human Protein Tyrosine Phosphatase Receptor Type C (PTPRC), PTPRC (gene 5788) (P08575 whole entry, looked up): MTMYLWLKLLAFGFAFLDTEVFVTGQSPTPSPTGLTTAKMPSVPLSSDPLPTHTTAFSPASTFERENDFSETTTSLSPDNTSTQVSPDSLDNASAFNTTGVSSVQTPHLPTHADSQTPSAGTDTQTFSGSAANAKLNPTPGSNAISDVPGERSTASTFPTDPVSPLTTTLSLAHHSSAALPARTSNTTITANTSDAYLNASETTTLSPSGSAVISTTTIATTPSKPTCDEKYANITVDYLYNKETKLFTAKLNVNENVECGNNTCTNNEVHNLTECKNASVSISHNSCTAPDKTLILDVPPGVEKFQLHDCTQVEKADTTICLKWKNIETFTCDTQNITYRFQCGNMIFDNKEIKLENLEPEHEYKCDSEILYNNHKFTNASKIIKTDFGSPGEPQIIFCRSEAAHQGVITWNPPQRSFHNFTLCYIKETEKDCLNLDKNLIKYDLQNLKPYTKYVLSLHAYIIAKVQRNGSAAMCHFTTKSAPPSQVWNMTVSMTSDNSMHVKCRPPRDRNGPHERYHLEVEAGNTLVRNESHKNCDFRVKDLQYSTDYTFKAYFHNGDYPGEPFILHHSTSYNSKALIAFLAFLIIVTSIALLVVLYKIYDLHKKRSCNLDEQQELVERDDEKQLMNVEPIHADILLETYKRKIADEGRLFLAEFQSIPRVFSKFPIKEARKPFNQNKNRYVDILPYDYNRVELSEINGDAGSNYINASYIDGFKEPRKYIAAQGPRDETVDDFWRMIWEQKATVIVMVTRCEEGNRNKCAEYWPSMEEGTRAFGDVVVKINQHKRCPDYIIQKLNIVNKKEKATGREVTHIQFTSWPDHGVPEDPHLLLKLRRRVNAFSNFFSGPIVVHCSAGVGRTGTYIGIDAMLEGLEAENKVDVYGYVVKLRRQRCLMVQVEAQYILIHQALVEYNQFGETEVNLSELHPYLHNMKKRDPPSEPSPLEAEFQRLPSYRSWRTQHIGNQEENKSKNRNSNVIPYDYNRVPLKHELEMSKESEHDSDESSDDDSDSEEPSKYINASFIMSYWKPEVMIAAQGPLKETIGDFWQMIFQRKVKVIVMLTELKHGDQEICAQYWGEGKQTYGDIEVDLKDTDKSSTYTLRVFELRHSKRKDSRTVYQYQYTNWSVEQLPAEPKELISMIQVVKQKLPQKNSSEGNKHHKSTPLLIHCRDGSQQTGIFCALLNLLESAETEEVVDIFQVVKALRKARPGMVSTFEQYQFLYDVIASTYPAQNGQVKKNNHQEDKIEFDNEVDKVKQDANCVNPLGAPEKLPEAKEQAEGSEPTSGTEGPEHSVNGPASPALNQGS

Assay [14] has as its target human Vascular Endothelial Growth Factor Receptor 3 (VEGFR3), FLT4 (gene 2324) (UniProt P35916). In words: NVS_ENZ_hVEGFR3: NovaScreen (NVS) Enzymatic Assay for human Vascular Endothelial Growth Factor Receptor 3 (VEGFR3) (AID 2283229). In short, it runs like this: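 Chemicals first run in duplicate at 25 uM, with actives re-tested in concentration series to a top of 50 uM. Recombinant VEGFR3 activity measured after 1 h via fluorescence with mobility-shift product separation; inhibition fitted relative to DMSO.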

Sequence of human Sirtuin 1 (SIRT1), SIRT1 (gene 23411) (Q96EB6 whole entry, looked up): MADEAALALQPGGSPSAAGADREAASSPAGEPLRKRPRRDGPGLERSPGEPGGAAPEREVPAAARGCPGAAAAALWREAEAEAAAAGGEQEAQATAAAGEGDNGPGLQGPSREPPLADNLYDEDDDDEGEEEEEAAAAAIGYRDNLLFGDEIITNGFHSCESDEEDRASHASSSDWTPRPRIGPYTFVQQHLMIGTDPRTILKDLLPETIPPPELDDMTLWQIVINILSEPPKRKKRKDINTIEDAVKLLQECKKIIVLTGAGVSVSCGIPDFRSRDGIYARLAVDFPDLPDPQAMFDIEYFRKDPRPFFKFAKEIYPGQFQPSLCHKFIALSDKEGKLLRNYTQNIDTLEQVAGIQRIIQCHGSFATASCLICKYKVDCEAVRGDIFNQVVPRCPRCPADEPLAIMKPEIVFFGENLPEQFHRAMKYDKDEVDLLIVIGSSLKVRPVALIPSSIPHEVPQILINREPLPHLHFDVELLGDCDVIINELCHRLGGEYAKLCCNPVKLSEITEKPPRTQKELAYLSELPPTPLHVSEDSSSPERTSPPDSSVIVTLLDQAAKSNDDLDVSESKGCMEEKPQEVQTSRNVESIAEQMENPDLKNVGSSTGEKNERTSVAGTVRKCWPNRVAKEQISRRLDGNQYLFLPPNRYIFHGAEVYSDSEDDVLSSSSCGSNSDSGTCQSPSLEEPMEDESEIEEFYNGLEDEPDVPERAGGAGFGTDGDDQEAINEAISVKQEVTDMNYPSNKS
Sequence of human Tyrosine Protein Kinase Receptor Tie-2 (Tie2), TEK (gene 7010) (Q02763 whole entry, looked up): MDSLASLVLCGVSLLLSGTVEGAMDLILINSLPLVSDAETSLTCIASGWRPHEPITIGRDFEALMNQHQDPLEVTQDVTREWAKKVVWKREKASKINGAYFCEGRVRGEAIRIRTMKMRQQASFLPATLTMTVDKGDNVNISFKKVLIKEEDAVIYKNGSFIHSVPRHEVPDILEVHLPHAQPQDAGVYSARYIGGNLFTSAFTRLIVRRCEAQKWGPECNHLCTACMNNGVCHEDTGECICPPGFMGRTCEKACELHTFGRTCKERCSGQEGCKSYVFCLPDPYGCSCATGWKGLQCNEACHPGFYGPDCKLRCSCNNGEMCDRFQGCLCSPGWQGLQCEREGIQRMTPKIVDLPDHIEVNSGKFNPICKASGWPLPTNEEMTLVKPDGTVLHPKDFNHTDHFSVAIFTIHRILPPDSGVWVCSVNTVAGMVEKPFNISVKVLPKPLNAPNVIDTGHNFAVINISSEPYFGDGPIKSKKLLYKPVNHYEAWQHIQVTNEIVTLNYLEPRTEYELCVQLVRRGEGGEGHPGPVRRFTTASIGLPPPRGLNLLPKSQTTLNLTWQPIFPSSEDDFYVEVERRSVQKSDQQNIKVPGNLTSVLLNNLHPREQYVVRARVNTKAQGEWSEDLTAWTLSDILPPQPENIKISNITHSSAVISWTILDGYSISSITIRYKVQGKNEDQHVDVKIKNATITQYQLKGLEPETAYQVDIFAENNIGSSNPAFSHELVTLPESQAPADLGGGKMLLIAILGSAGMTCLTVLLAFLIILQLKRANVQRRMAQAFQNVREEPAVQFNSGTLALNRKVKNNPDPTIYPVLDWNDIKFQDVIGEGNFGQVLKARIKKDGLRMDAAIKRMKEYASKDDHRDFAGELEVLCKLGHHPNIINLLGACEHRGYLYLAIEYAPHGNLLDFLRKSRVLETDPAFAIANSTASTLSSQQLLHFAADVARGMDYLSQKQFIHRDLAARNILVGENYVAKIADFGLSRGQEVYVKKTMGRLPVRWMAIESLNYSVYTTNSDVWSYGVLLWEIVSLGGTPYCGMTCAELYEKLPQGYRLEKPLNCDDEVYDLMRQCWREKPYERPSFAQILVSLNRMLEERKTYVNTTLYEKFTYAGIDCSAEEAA
Sequence of human Sirtuin 2 (SIRT2), SIRT2 (gene 22933) (Q8IXJ6 whole entry, looked up): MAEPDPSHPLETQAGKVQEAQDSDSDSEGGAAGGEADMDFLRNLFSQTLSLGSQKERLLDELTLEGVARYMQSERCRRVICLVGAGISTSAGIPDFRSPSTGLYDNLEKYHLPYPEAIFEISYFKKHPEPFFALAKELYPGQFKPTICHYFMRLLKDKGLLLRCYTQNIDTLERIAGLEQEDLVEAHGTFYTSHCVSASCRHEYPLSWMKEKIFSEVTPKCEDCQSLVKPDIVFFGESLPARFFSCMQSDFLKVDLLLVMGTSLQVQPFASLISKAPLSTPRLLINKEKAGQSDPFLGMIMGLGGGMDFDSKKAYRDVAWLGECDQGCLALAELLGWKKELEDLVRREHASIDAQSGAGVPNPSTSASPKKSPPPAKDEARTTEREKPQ

For orientation: AC50 means the concentration giving half of the maximal activity seen. Take `CC(=O)[O][Hg][c]1ccccc1`: the molecule was called inactive in assay [1], in assay [5] and in [8]. Moreover, the AC50 is 9.68 µM (active) in assay [2]; 16 µM (active) in [3]; 5.38 µM (active) in assay [4]; 2.46 µM (active) in assay [6]; 6.16 µM (active) in assay [7].
Turning to `CCC(C)(C)c1ccc(O)c(C(C)(C)CC)c1`, the result in assay [9] and in [7] was inactive.
As to `O=C(Nc1ccc2[nH]ccc2c1)c1cc2cc(F)ccc2n1Cc1cccc(F)c1`, the call in assay [2] was inactive.
`CCOC(=O)Nc1cccc(OC(=O)Nc2ccccc2)c1`: in assay [3], the result was inactive.
As to `CC(C)(c1ccccc1)c1ccc(O)c(C(C)(C)c2ccccc2)c1`, the result in assay [4] was inactive.
As to `ClC1(Cl)C2(Cl)C3(Cl)C4(Cl)C(Cl)(Cl)C5(Cl)C3(Cl)C1(Cl)C5(Cl)C24Cl` (stereo unspecified), the molecule was classed as inactive in assay [10] and in assay [11].
With `O=c1[nH]c(=O)[nH]c(=O)[nH]1`, the call in assay [12] was inactive.
Take `O=C(O)C(Cl)(Cl)Cl`: the call in assay [13] was inactive.
As for `O=C(O)C(F)(F)C(F)(F)C(F)(F)C(F)(F)C(F)(F)C(F)(F)C(F)(F)C(F)(F)C(F)(F)C(F)(F)F`, in assay [13], the AC50 is 11.9 µM (active).
For `CC(C)(C)CC(C)(C)c1ccc(O)cc1`, the outcome in assay [6] was inactive.
Turning to `COP(=S)(OC)Oc1ccc(Sc2ccc(OP(=S)(OC)OC)cc2)cc1`, the call in assay [8] was inactive.
As to `Clc1ccc(C2(Cn3cncn3)CC(Br)CO2)c(Cl)c1` (stereo unspecified), the call in assay [14] was inactive.
